Screens as filed in PubChem BioAssay.
Hits are enriched below; roughly 1.4% of the tested compounds scored in any of these assays.
KCNH2 3.1 inh – inhibitors of human KCNH2 3.1 potassium channel isoform; 0.95% of 340,000 active; activity change, % (tested at about 1.8 µM); U2OS KCNH2 3.1, thallium flux FluxOr; hits give low values; AID 720553;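 active means maximum activity change below -70%; inconclusive means maximum activity change from -70% to -50%; inactive means maximum activity change above -50%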;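 further: thallium influx rate constant from kinetic fluorescence after stimulation buffer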
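Thallium flux read-out: FluxOr dye with Red40 quencher in HBSS/HEPES, 45 min at RT. Rate constants from kinetic reads were normalized to positive and negative DMSO controls. Cells: U2OS virally expressing the 3.1 isoform.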
MmCpn inh – M. maripaludis TRiC chaperonin inhibition; 0.031% of 330,000 active; purified Mm-Cpn ATPase, ADP Transcreener TR-FRET; Potency, µM (doses to about 76.9 µM), usual class: inhibitors; AID 504842; further: nearly all actives have a fitted effect of over 80% in size
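Reaction buffer contained 30 mM Tris pH 7.4, 100 mM KCl, 5 mM MgCl2 and 1 mM DTT. Mm-CPN (25 nM final) hydrolysed 10 uM ATP over 30 min at 37°C; ADP was read by HTRF.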
hERG WT inh – KCNH2 (human, wildtype) channel inhibition; Q12809; U2OS, BacMam KCNH2, thallium flux FluxOr; hits give low values; activity change, % at 1.84 µM; 0.37% of 340,000 active; AID 720551;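 active means maximum activity change below -70%; inconclusive means maximum activity change between -70% and -50%; inactive means maximum activity change above -50%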
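U2OS cells were transduced with wild-type KCNH2 virus (2.03 x 10^8 / mL) for 4 h at room temperature, then cultured overnight at 37 C. Thallium flux was read with FluxOr dye. Rate constants were normalized to DMSO controls.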
S-ASM inh – inhibitors of human secretory acid sphingomyelinase. 0.006% of 340,000 active. Potency, µM (doses to about 57.5 µM), actives largely listed as inhibitors. AID 504937. placental ASM, HMU-PC fluorogenic substrate, 60 min
Target sequence (P17405 47-631 limits assumed): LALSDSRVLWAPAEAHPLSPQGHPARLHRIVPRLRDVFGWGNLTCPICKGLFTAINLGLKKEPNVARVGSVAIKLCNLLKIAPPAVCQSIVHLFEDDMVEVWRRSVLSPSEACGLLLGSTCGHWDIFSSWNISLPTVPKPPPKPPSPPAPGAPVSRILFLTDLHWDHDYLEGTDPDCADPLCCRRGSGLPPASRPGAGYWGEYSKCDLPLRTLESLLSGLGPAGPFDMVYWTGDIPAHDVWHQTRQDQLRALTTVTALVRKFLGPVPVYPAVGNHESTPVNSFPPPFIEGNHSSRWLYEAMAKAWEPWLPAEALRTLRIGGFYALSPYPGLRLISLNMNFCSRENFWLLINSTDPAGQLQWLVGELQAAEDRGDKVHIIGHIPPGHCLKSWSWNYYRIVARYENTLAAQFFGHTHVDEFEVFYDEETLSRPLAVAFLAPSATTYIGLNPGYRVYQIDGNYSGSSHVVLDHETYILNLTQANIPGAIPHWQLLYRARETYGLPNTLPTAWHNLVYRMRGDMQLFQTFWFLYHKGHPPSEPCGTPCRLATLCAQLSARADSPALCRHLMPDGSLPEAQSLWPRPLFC
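Human placenta-derived ASM preincubated with compound 10 min at room temperature, then reacted with 9 uM (final) fluorogenic HMU-PC substrate for 60 min at 37 C. Stop solution raises pH to 10; fluorescence read at Ex 386/Em 447 nm.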
uPA surface inh – blocks generation of uPA at the cell surface. cell surface uPA generation assay, qHTS. Potency, µM (doses to about 38.3 µM), most hits filed as inhibitors. 0.31% of 330,000 active; active means well fitted inhibition curve with a large enough effect; inconclusive means small, poorly fitted or top-dose-only effect; inactive means no such curve, though single readings can be large or run the other way; tested in mouse RAW 264.7 cells; further: nearly all actives have a fitted effect of over 55% in size
p53 reactivator – mutant p53 re-activation in reporter cells; H1299 p53-A138V BP100-luciferase reporter, luminescence, 24 h; Potency, µM (titrated, usually from 92.2 µM), most hits filed as activators; 0.063% of 320,000 active; further: nearly all actives have a fitted effect of over 45% in size
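p53-null H1299 cells stably carrying temperature-sensitive p53-A138V and a BP100-luciferase reporter were pinned with compounds (4-point, 1:5 series) and held 24 hrs at 37 deg C. Luminescence was read 10 min after detection reagent.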
A number is an active result; 0 = inactive; ? = inconclusive; - = no result given; ! = not confirmed by another sample. Unless noted, the call rests on the fitted dose curve; in most records, active means well fitted curve in the direction sought with a large enough effect; inconclusive means small, poorly fitted or top-dose-only effect, or another doubt; inactive means no such curve, though single readings can be large; an effect the other way counts as inactive or inconclusive.

SMILES	KCNH2 3.1 inh	MmCpn inh	hERG WT inh	S-ASM inh	uPA surface inh	p53 reactivator
O=C(Cc1ccccc1)Nc1nc(-c2ccc(F)c(F)c2)cs1	0	0	0	0	0	0
CCOc1ccc(NC(=O)CN(C)C(=O)CCC2CCCCC2)cc1OCC	0	0	0	0	0	0
O=C(C[n+]1ccccc1)c1ccc(-c2ccccc2)cc1	0	0	0	0	0	0
CCN(C[C@H]1N[C@@](CC)(C(=O)OC)[C@H]2C(=O)N(Cc3ccccc3)C(=O)[C@@H]12)C(=O)Nc1ccc(C(F)(F)F)cc1	-75	0	0	0	0	0
CCOc1cccc2sc(N(CCCN(C)C)C(=O)c3ccc(S(=O)(=O)N(C)c4ccccc4)cc3)nc12	-85	0	-106	0	?	0
COc1ccc(S(=O)(=O)N2CCCCCC2)cc1NC(=O)CN1C(=O)NC(C)(c2ccccc2)C1=O (stereo not given)	0	0	0	0	0	0
COc1ccc(NC(=O)CN(C)C(=O)c2cc(C)on2)cc1	0	0	0	0	0	0
Cc1ccc(-c2nnn(CC(=O)N(CC(=O)NC3CCCC3)c3ccc(F)cc3)n2)o1	0	0	-74	0	0	0
CC1CCCCC1NC(=O)c1cc(Cl)nc2ccccc12 (stereo not given)	0	-	0	-	-	-
Cc1cc2ccccc2n1CCNC(=O)c1ccc(S(=O)(=O)N2CCCCC2)cc1	0	14µM	0	0	0	0
N=c1oc2c3c4c(cc2cc1C(=O)Nc1ccccc1)CCCN4CCC3	-85	0	-223	0	0	?
Cc1ccc(-n2cc(CN3CCC(CO)(Cc4cccc(C(F)(F)F)c4)CC3)cn2)cc1	-99	0	-84	0	0	0
CCOC(=O)C1(CCc2ccccc2)CCN(Cc2cc(OC)c(OC)cc2OC)CC1	-99	0	0	0	?	0
Cc1ccc(C)c(S(=O)(=O)N2CCN(C(C(=O)Nc3ccc(F)cc3)c3ccccc3)CC2)c1 (stereo not given)	-86	0	0	0	0	0
COc1ccccc1OCC(=O)N/N=C/c1c(O)ccc2ccccc12	-	0	-	-	-	?
O[C@@H]1C[C@H](c2ccc(Cl)cc2)N(Cc2cccs2)C[C@H]1n1cc(C2CC2)nn1	0	-	0	-	-	-
CCOc1cc(C(=S)N2CCCCC2)ccc1OS(=O)(=O)c1ccc(Cl)cc1	-114	0	0	0	-	0
Cc1cc(N2CCN(c3ccc(C(F)(F)F)cc3[N+](=O)[O-])CC2)c2ccccc2n1	-102	0	-98	0	14µM	0
O=c1c2ccccc2cnn1-c1ccc(Cl)cc1	0	0	0	0	0	25µM
CCCCN(C(=O)CSc1nnnn1C)C1CCS(=O)(=O)C1 (stereo not given)	0	0	0	0	0	0
COc1ccc(Cl)cc1NC(=O)CN(C)C(=O)c1cc2c(F)cccc2s1	0	0	0	0	6.3µM	0
Cc1ccc(Nc2nc(-c3cccs3)cs2)nc1	0	0	0	0	?	0
COc1ccc(NC2CCCN(C(=O)C3(C)CCCCC3)C2)cc1 (stereo not given)	0	0	0	0	0	0
CC(Oc1ccc(Br)cc1)C(=O)N1CCN(c2ccccn2)CC1 (stereo not given)	0	0	0	0	0	0
O=C(/C=C/c1ccc(Cl)cc1Cl)N1CCN(c2ccccc2[N+](=O)[O-])CC1	-95	0	?	0	0	0
SMILES	KCNH2 3.1 inh	MmCpn inh	hERG WT inh	S-ASM inh	uPA surface inh	p53 reactivator
CCCC(=O)NC(c1ccccc1)c1ccc2cccnc2c1O (stereo not given)	0	0	-262	0	0	-
Cc1ccc(Nc2nc(-c3ccccc3)cs2)nc1	0	0	0	0	10µM	-
OC(CNCC1(N2CCCCC2)CCCCC1)COc1ccc(Cl)cc1Cl (stereo not given)	-86	0	?	0	0	0
Cc1ccc(S(=O)(=O)N2CCN(CC(=O)N/N=C/C=C/c3ccccc3)CC2)cc1	-75	0	0	0	0	0
COc1ccc(C(=O)NC(=S)N(Cc2ccccc2)Cc2ccccc2)cc1	0	0	-102	0	0	0
Cc1ccccc1OCc1n(CC(=O)OC2CC(C)CCC2C(C)C)c2ccccc2[n+]1C (stereo not given)	0	0	-82!	0	?	0
O=C(Nc1cc(C(F)(F)F)ccc1-n1cncn1)c1cn2ccccc2n1	-207	0	-152	0	0	0
Cc1ccc(S(=O)(=O)N2C[C@@H]3CCCC[C@@H]3[C@@H](C)[C@H]2c2cn(Cc3ccccc3)c3ncccc23)cc1	0	0	0	0	10µM	?
O=C(Nc1cccnc1)c1ccc2snnc2c1	-125	0	-151	0	0	0
CC(=O)Nc1sc2c(c1-c1nc3ccccc3s1)CN(C(C)C)CC2	-	0	-	0	2µM	0
c1ccc(-c2noc(-c3ccco3)n2)nc1	0	0	0	0	0	22µM
C(#Cc1ccc2c(c1)COc1c3ccccc3nn1-2)c1ccccc1	-	0	-	0	0	?
COC(=O)c1cccc(NC(=O)CCN2C(=O)NC(C)(C)C2=O)c1	0	-	0	-	-	-
CCN(CC(=O)Nc1c(F)cccc1F)C(=O)c1cc(C)nc2ccccc12	0	0	-72	0	0	0
Fc1ccccc1CNCCC(Cc1ccccc1)c1ccc2c(c1)OCO2 (stereo not given)	0	0	0	0	0	0
O=[N+]([O-])c1ccc2oc(/C=C/c3ccc(O)cc3)nc2c1	0	-	0	-	-	-
CCCCCCNCC(=O)N1CCC(Cc2ccccc2)CC1	-101	0	0	0	0	0
COc1cc(C(=O)NCC(=O)N2CCN(S(=O)(=O)c3cc(C)ccc3C)CC2)cc(OC)c1OC	0	0	0	0	2.2µM	0
Cc1cc(C)c(C)c(S(=O)(=O)Nc2ccc3cn[nH]c3c2)c1C	0	0	0	0	0	0
CN(c1ccc(C(=O)N/N=C/c2cccc([N+](=O)[O-])c2)cc1)S(=O)(=O)c1ccccc1	0	0	0	0	0	0
COc1ccc(C(=O)NCc2csc(C)n2)cc1OC1CCN(C(C)=O)CC1	0	-	0	0	0	-
CC(=O)Nc1cc(Br)ccc1O	0	0	0	0	0	0
C=CCN1C(=O)C(C)(C)N(C(C)=O)c2ccccc21	0	0	-	0	0	0
COc1cccc(N2CCN(C(=O)c3oc4ccccc4c3NC(=O)Cc3ccc(OC)c(OC)c3)CC2)c1	0	0	0	0	0	0
CCN(CC)C(=O)C1=C(C)N(Cc2ccccc2)C(=O)C(CC(=O)NC2CCCC2)C1 (stereo not given)	0	-	0	-	-	-
O=C(Nc1cccc(NC(=O)c2ccc(-c3ccc(Br)cc3)o2)c1)c1ccccc1	-94	0	0	0	0	0
